Laboratory results as given in publication PMC7862700, “An all-to-all approach to the identification of sequence-specific readers for epigenetic DNA modifications on cytosine”.

Tests used:
Experiment in all cases: DAPPL (digital affinity profiling via proximity ligation, sequencing); 10 mM Tris-HCl pH 7.5, 50 mM NaCl, 1 mM DTT, 4% glycerol, room temperature, 30 min; GST-TFs on glutathione beads, 16-mer random dsDNA library, 0.1% formaldehyde crosslink after washing; high values mean tight binding
[1] = molecular target: T1, FEV (Homo sapiens, UniProt Q99581 1-238); details: protein: recombinant; tags: N-terminal GST; dsDNA, one strand shown
T1 sequence: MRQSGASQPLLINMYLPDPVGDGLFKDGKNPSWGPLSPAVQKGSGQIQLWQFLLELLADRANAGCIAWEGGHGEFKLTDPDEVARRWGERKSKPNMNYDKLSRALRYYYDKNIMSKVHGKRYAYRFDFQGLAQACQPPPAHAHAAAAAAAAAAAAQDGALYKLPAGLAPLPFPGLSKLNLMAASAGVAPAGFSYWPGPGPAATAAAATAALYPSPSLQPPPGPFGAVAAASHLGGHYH
Outline: (§1)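 The binding signal reported is, for every hexamer, its read frequency for a factor over its read frequency for the tag-only sample. Reads came from pools of yeast-expressed, GST-fused human transcription factors on glutathione beads, barcoded with DNA and mixed with that sample, which were incubated with 200 nmole of a random double-stranded 16-mer DNA library in Tris/NaCl/DTT/glycerol buffer at room temperature for 30 min. After washing, the pools were crosslinked with 0.1% formaldehyde, proximity-ligated with BsaI/T4 ligase for 1 h at 37 °C, PCR-amplified and sequenced on an Illumina NextSeq500.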

[2] = molecular target: ETV5 (Homo sapiens, UniProt P41161 1-510); details: protein: recombinant; tags: N-terminal GST; dsDNA, one strand shown
Sequence of ETV5 (P41161 whole entry): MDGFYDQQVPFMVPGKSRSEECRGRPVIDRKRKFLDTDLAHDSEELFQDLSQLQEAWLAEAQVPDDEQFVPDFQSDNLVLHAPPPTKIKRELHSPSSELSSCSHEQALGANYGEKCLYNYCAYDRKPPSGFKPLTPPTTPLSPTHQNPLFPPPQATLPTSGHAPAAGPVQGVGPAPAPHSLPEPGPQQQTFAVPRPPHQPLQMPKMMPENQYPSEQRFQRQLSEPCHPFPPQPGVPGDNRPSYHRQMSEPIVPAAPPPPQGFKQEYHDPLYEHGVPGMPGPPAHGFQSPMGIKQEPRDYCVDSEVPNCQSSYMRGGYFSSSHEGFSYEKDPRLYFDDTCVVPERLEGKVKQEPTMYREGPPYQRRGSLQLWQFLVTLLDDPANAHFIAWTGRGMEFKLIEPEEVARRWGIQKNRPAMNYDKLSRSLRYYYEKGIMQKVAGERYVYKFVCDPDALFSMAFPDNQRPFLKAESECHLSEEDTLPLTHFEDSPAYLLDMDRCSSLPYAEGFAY
Outline: as §1

[3] = molecular target: HSF1 (Homo sapiens, UniProt Q00613 1-529); details: protein: recombinant; tags: N-terminal GST; chain copies: 3; dsDNA, one strand shown
Sequence of HSF1 (Q00613 whole entry): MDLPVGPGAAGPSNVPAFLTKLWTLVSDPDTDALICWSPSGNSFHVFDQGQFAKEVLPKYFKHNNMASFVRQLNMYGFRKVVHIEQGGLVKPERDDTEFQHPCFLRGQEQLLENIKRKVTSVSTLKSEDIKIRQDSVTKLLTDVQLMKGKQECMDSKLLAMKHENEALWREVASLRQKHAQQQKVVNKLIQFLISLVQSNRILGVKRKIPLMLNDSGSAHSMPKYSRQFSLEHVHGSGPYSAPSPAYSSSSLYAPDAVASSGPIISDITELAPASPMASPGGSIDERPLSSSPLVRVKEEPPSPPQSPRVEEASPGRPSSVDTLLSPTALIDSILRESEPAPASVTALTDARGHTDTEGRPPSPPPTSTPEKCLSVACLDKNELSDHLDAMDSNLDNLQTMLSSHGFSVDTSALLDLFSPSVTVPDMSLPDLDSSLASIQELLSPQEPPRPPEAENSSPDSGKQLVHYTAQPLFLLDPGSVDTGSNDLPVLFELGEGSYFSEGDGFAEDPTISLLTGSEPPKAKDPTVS
Outline: as §1

[4] = molecular target: T2, SPIC (Homo sapiens, UniProt Q8N5J4 1-248); details: protein: recombinant; tags: N-terminal GST; dsDNA, one strand shown
T2 sequence: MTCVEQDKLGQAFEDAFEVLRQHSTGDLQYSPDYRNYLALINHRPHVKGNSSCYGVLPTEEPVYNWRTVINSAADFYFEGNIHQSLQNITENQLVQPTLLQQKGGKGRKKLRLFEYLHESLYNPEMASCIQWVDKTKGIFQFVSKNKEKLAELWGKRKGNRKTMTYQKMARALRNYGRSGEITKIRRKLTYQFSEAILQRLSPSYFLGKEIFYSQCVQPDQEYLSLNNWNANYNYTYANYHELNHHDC
Outline: as §1

[5] = molecular target: ELF4 (Homo sapiens, UniProt Q99607 1-663); details: protein: recombinant; tags: N-terminal GST; dsDNA, one strand shown
Sequence of ELF4 (Q99607 whole entry): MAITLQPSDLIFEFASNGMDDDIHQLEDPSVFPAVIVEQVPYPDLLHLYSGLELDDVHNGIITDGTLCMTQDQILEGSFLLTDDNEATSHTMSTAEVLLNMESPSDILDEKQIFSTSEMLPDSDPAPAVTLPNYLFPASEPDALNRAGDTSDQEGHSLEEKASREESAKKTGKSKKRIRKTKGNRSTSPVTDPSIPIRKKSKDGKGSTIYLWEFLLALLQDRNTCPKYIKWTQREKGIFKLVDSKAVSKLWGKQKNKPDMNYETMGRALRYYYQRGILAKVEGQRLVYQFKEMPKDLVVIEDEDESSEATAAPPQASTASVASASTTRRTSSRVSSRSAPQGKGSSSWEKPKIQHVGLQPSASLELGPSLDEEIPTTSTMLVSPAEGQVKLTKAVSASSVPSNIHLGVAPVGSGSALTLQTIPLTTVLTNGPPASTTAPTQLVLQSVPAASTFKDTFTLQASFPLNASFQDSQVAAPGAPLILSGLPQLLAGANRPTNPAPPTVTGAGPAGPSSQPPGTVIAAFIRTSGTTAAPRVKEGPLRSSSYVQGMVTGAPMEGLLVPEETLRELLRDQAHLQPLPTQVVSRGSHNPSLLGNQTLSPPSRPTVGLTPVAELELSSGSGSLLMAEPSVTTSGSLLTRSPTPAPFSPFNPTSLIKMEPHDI
Outline: as §1

[6] = molecular target: T3, ELK4 (Homo sapiens, UniProt P28324-2 1-405); details: protein: recombinant; tags: N-terminal GST; dsDNA, one strand shown
T3 sequence: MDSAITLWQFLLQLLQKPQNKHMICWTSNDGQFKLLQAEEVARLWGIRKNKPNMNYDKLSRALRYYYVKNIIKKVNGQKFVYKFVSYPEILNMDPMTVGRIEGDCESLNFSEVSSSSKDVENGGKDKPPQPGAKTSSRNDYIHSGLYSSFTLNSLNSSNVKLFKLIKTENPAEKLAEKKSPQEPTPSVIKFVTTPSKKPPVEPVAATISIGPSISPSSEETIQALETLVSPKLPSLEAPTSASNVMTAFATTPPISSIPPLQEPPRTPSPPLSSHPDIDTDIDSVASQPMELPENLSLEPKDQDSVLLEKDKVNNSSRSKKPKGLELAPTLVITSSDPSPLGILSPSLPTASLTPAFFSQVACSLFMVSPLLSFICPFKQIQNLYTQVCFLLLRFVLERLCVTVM
Outline: as §1

[7] = molecular target: T4, ETV2 (Homo sapiens, UniProt O00321 1-342); details: protein: recombinant; tags: N-terminal GST; dsDNA, one strand shown
T4 sequence: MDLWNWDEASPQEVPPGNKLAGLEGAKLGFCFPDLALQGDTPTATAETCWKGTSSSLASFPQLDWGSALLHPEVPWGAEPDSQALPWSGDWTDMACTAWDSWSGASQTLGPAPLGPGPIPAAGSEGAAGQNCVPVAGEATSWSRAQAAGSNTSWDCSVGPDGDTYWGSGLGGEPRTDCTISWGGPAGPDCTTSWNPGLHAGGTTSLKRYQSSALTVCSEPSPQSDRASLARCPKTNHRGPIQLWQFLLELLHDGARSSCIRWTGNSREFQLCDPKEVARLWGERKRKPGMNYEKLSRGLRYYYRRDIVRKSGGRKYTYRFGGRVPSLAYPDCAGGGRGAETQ
Outline: as §1

[8] = molecular target: T5, ELF3 (Homo sapiens, UniProt P78545 1-371); details: protein: recombinant; tags: N-terminal GST; dsDNA, one strand shown
T5 sequence: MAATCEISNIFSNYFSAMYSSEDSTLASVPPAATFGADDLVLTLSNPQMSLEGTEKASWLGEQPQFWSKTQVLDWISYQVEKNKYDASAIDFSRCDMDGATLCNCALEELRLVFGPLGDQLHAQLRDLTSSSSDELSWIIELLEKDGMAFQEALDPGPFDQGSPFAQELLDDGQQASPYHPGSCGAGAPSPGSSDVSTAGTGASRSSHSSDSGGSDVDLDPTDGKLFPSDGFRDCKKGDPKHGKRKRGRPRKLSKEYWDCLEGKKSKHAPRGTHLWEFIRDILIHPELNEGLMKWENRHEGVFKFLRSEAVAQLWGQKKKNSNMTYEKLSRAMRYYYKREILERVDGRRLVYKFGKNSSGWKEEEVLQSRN
Outline: as §1

[9] = molecular target: CRX (Homo sapiens, UniProt O43186 1-299); details: protein: recombinant; tags: N-terminal GST; dsDNA, one strand shown
Sequence of CRX (O43186 whole entry): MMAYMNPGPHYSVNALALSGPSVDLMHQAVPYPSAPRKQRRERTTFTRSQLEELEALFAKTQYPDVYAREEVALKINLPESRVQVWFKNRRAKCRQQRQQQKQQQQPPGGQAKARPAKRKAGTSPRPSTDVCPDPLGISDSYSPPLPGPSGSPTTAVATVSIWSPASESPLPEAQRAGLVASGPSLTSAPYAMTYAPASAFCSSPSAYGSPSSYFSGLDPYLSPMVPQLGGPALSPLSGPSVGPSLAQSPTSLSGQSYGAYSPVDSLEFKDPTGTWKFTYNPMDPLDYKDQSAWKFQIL
Outline: as §1

[10] = molecular target: ETV1 (Homo sapiens, UniProt P50549 1-477); details: protein: recombinant; tags: N-terminal GST; dsDNA, one strand shown
Sequence of ETV1 (P50549 whole entry): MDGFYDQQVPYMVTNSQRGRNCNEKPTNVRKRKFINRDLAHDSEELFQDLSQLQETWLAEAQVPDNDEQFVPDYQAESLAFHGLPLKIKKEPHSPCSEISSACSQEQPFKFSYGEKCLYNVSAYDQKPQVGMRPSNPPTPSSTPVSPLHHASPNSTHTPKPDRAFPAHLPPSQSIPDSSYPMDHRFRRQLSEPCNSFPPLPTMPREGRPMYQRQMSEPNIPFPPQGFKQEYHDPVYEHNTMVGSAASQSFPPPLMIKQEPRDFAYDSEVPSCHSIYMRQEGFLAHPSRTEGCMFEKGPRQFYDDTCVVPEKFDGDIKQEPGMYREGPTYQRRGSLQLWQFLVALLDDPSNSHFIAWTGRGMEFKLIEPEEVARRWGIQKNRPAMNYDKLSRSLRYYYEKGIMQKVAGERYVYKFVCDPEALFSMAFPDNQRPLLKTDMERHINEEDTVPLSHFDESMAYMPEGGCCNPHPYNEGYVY
Outline: as §1

[11] = molecular target: T6, ERF (Homo sapiens, UniProt P50548 1-548); details: protein: recombinant; tags: N-terminal GST; dsDNA, one strand shown
T6 sequence: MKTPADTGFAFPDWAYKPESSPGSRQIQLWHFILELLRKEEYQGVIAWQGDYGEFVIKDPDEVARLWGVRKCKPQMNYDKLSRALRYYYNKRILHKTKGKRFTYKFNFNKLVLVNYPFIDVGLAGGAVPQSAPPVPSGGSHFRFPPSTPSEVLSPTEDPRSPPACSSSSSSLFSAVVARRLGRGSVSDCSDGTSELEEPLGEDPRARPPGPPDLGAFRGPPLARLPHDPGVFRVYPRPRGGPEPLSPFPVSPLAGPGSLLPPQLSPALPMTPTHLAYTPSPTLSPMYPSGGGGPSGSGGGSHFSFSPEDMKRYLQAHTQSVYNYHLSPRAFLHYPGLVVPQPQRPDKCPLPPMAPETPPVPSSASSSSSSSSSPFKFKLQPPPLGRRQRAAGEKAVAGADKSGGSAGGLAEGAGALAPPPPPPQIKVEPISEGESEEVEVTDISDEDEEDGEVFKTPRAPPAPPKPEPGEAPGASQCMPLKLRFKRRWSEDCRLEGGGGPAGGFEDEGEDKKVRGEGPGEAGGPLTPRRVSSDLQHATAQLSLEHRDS
Outline: as §1

[12] = molecular target: T7, ETV3L (Homo sapiens, UniProt Q6ZN32 1-361); details: protein: recombinant; tags: N-terminal GST; dsDNA, one strand shown
T7 sequence: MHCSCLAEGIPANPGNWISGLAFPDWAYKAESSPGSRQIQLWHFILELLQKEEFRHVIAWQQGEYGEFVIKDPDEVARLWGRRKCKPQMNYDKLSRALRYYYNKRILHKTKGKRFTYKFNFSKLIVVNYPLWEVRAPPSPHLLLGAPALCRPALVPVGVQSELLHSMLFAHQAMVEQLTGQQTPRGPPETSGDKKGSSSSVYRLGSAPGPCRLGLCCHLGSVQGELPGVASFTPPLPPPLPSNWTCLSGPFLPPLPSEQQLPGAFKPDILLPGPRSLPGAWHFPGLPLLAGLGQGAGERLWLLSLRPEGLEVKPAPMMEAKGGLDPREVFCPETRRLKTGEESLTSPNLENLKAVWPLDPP
Outline: as §1

[13] = molecular target: T8, ETS2 (Homo sapiens, UniProt P15036 1-469); details: protein: recombinant; tags: N-terminal GST; dsDNA, one strand shown
T8 sequence: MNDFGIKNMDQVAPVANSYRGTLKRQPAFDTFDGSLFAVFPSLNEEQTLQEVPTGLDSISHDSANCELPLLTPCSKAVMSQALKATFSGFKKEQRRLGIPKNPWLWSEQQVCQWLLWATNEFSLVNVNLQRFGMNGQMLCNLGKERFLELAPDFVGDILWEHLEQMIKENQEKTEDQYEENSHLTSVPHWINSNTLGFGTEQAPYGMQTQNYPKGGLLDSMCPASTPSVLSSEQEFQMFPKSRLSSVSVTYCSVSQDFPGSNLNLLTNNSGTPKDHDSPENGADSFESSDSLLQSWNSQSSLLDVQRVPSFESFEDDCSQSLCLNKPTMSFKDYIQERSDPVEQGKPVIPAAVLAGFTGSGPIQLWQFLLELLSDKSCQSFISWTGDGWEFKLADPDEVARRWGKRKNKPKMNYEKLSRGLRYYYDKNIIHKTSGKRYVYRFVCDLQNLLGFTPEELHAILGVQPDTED
Outline: as §1

[14] = molecular target: T9, SPDEF (Homo sapiens, UniProt O95238 1-335); details: protein: recombinant; tags: N-terminal GST; dsDNA, one strand shown
T9 sequence: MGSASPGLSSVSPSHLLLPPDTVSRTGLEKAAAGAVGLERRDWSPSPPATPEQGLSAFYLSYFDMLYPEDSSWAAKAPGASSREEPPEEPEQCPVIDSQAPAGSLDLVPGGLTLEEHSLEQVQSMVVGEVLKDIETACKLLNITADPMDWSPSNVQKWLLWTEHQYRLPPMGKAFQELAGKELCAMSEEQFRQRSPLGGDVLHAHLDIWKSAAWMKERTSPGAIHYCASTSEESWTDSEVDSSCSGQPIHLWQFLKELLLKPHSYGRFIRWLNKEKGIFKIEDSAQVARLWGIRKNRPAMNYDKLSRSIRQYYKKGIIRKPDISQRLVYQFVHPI
Outline: as §1

[15] = molecular target: T10, ETV7 (Homo sapiens, UniProt Q9Y603 1-341); details: protein: recombinant; tags: N-terminal GST; dsDNA, one strand shown
T10 sequence: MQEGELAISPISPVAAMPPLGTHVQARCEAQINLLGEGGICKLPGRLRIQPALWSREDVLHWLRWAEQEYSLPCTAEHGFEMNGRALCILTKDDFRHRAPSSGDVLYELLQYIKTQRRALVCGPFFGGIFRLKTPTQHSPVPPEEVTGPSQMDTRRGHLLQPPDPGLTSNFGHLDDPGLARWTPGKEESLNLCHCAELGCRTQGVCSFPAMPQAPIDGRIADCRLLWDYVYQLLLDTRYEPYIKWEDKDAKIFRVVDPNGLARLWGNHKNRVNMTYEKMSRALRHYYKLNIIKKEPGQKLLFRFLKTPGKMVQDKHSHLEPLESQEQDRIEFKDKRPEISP
Outline: as §1

[16] = molecular target: T11, ELF5 (Homo sapiens, UniProt Q9UKW6-2 1-255); details: protein: recombinant; tags: N-terminal GST; dsDNA, one strand shown
T11 sequence: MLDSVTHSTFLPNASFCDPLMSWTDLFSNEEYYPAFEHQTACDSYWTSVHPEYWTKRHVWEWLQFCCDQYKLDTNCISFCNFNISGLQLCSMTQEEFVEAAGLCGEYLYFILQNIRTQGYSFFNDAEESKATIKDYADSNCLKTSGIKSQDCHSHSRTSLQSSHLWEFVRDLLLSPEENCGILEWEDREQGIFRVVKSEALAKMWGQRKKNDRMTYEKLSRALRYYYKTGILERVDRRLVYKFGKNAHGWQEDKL
Outline: as §1

[17] = molecular target: T12, ETV3 (Homo sapiens, UniProt P41162-2 1-143); details: protein: recombinant; tags: N-terminal GST; dsDNA, one strand shown
T12 sequence: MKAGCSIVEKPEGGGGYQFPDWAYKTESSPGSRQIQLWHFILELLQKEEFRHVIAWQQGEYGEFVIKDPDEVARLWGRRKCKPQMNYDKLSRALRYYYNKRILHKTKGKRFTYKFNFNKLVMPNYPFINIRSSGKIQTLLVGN
Outline: as §1

[18] = molecular target: ETV6 (Homo sapiens, UniProt P41212 1-452); details: protein: recombinant; tags: N-terminal GST; dsDNA, one strand shown
Sequence of ETV6 (P41212 whole entry): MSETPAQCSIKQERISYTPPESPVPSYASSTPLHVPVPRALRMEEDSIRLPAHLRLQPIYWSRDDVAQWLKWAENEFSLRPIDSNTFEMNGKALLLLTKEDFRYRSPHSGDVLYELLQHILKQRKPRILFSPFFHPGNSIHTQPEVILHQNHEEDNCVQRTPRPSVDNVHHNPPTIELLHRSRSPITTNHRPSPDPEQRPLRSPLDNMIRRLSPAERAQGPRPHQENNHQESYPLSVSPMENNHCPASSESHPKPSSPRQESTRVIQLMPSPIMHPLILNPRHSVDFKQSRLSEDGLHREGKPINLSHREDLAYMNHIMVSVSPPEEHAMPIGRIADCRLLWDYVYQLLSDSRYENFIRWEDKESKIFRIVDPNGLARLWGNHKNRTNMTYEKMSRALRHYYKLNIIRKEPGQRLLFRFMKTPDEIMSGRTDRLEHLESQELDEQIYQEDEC
Outline: as §1

Sequence	binding signal [1]	binding signal [2]	binding signal [3]	binding signal [4]	binding signal [5]	binding signal [6]	binding signal [7]	binding signal [8]	binding signal [9]	binding signal [10]	binding signal [11]	binding signal [12]	binding signal [13]	binding signal [14]	binding signal [15]	binding signal [16]	binding signal [17]	binding signal [18]
CGCTCT	1.27 fold enrichment (6-mer frequency, TF over GST control)	1.34 fold enrichment (6-mer frequency, TF over GST control)	1.17 fold enrichment (6-mer frequency, TF over GST control)	1.31 fold enrichment (6-mer frequency, TF over GST control)	1.39 fold enrichment (6-mer frequency, TF over GST control)	1.07 fold enrichment (6-mer frequency, TF over GST control)	1.12 fold enrichment (6-mer frequency, TF over GST control)	1.24 fold enrichment (6-mer frequency, TF over GST control)	1.05 fold enrichment (6-mer frequency, TF over GST control)	1.25 fold enrichment (6-mer frequency, TF over GST control)	1.3 fold enrichment (6-mer frequency, TF over GST control)	1.37 fold enrichment (6-mer frequency, TF over GST control)	1.31 fold enrichment (6-mer frequency, TF over GST control)	1.25 fold enrichment (6-mer frequency, TF over GST control)	1.18 fold enrichment (6-mer frequency, TF over GST control)	1.24 fold enrichment (6-mer frequency, TF over GST control)	1.25 fold enrichment (6-mer frequency, TF over GST control)	1.26 fold enrichment (6-mer frequency, TF over GST control)
TTTCCT	2.34 fold enrichment (6-mer frequency, TF over GST control)	2.73 fold enrichment (6-mer frequency, TF over GST control)	1.73 fold enrichment (6-mer frequency, TF over GST control)	2.42 fold enrichment (6-mer frequency, TF over GST control)	2.19 fold enrichment (6-mer frequency, TF over GST control)	2.04 fold enrichment (6-mer frequency, TF over GST control)	2.49 fold enrichment (6-mer frequency, TF over GST control)	2.44 fold enrichment (6-mer frequency, TF over GST control)	1.56 fold enrichment (6-mer frequency, TF over GST control)	2.43 fold enrichment (6-mer frequency, TF over GST control)	2.28 fold enrichment (6-mer frequency, TF over GST control)	2.43 fold enrichment (6-mer frequency, TF over GST control)	2.44 fold enrichment (6-mer frequency, TF over GST control)	2.34 fold enrichment (6-mer frequency, TF over GST control)	2.31 fold enrichment (6-mer frequency, TF over GST control)	4.16 fold enrichment (6-mer frequency, TF over GST control)	2.73 fold enrichment (6-mer frequency, TF over GST control)	2.86 fold enrichment (6-mer frequency, TF over GST control)
